# Reference: PubChem BioAssay
# Active and inactive are the calls of the source. Rule as the data show it, unless noted: active = inhibition above about 80%; inactive = the rest.
# Key:
# [1] = LFS_MB_P medulloblastoma growth inhibition, cell-based, chromothripsis tumors, cisplatin or BGB combos (AID 1671449); conditions: LFS_MB_P medulloblastoma cells;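 also: cells exposed for 96 hours; 0% = vehicle DMSO and 100% = killing by high DMSO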
# [2] = HDN33 neuroblastoma growth inhibition, cell-based, chromothripsis tumors, cisplatin or BGB combos (AID 1671450); conditions: HDN33 neuroblastoma cells, stronger effect = higher value;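 also: cells exposed to compound for four days; 0% = vehicle DMSO and 100% = cell killing by high DMSO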
# [3] = ICB984 medulloblastoma cell growth inhibition, synergistic combos for chromothripsis tumors, cisplatin or BGB combos (AID 1671451; call rule not given here;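 also: cells exposed for 96 hours before readout; 0% = vehicle DMSO and 100% = killing by high DMSO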); conditions: ICB984 medulloblastoma cells, drug combinations, stronger effect = higher value
# [4] = LFS_MB_1R medulloblastoma cell growth inhibition, synergistic combos for chromothripsis tumors, cisplatin or BGB combos (AID 1671452); conditions: LFS_MB_1R medulloblastoma cells, stronger effect = higher value;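 also: cells exposed for 96 hours before readout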
# [5] = HTB85 osteosarcoma cell growth inhibition, synergistic combos for chromothripsis tumors, BGB or cisplatin IC20 combos (AID 1671453); conditions: HTB85 osteosarcoma cells, drug combinations, stronger effect = higher value;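 also: cells exposed for 96 hours before readout; 0% = vehicle DMSO and 100% = high DMSO killing control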
# [6] = CRL2098 osteosarcoma cell growth inhibition, synergistic combos for chromothripsis tumors, BGB or cisplatin IC20 combos (AID 1671454); conditions: CRL2098 osteosarcoma cells, drug combinations, stronger effect = higher value;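 also: cells exposed for 96 h before readout; 0% = vehicle DMSO and 100% = killing by high DMSO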
# [7] = HD-MB03 medulloblastoma cell growth inhibition, synergistic combos for chromothripsis tumors, BGB or cisplatin IC20 combos (AID 1671455; in the data active = inhibition above about 83%;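 also: 0% = vehicle DMSO and 100% = high DMSO as cytotoxic control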); conditions: HD-MB03 medulloblastoma cells, stronger effect = higher value
# [8] = UWB1.289 ovarian carcinoma cell growth inhibition, synergistic combos for chromothripsis tumors, BGB or cisplatin combos (AID 1671456); conditions: UWB1.289 ovarian carcinoma cells, stronger effect = higher value;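 also: cells exposed to compound for four days; 0% = vehicle DMSO and 100% = killing by high DMSO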
# [9] = LFS_MB_2R medulloblastoma cell growth inhibition, synergistic combos for chromothripsis tumors, cisplatin combos (AID 1671457); conditions: LFS_MB_2R medulloblastoma cells, stronger effect = higher value;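 also: cells exposed to compound for four days before readout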
# [10] = MDA-MB-436 breast carcinoma cell growth inhibition, synergistic combos for chromothripsis tumors, BGB or cisplatin combos (AID 1671458; call rule not given here;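 also: cells exposed for 96 hours; 0% = vehicle DMSO and 100% = killing by high DMSO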); conditions: MDA-MB-436 breast carcinoma growth inhibition, drug combinations, stronger effect = higher value
# [11] = UWB1.289_BRCA1 ovarian cancer growth, cell-based, BGB or cisplatin combinations (AID 1671459); conditions: UWB1.289 BRCA1 ovarian carcinoma, drug combinations, stronger effect = higher value
# [12] = human astrocyte viability loss, single and combined drugs, cytotoxicity control for chromothriptic childhood tumor combination screen, cell-based, BGB or cisplatin IC20 combos (AID 1671460); conditions: Human astrocytes, drug combinations, stronger effect = higher value;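 also: cells exposed to compounds for 96 hours before viability readout; 0% = vehicle and 100% = killing control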
# [13] = growth inhibition of BT084 medulloblastoma cells, cell-based, ICGC_MB145, cisplatin and BGB IC40 combos (AID 1671461); conditions: drug combinations, stronger effect = higher value;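 also: cells exposed to drugs for 96 hours; 0% = vehicle DMSO and 100% = high DMSO full killing control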
# [14] = growth inhibition of RCMB18 medulloblastoma cells, cell-based, cisplatin and BGB IC40 combos (AID 1671462); conditions: stronger effect = higher value;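 also: cells exposed to compound for four days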
# [15] = growth inhibition of CRL1545 osteosarcoma cells, cell-based, cisplatin and BGB IC20 combos (AID 1671464); conditions: stronger effect = higher value;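 also: cells exposed to compound for 96 hours before readout; 0% = vehicle DMSO and 100% = high DMSO killing control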
# [16] = at 0.5 µM, stronger effect = higher value
# [17] = measured here: combination with BGB IC20, at 0.005 µM
# [18] = measured here: combination with BGB IC40, at 0.005 µM
# [19] = measured here: combination with BGB IC40, at 0.05 µM
# [20] = measured here: combination with cisplatin, at 0.5 µM, stronger effect = higher value
# [21] = measured here: combination with cisplatin, at 5 µM, stronger effect = higher value
# [22] = measured here: with BGB IC20 combination, at 0.5 µM
# [23] = measured here: with cisplatin IC20 combination, at 0.5 µM
# [24] = measured here: 5 uM single agent, at 5 µM
# [25] = measured here: combination with cisplatin, at 0.5 µM
# [26] = measured here: combination with cisplatin, at 5 µM
# [27] = measured here: with BGB IC20, at 0.5 µM
# [28] = measured here: with BGB IC20, at 5 µM
# [29] = measured here: with cisplatin IC20, at 0.5 µM
# [30] = measured here: with cisplatin IC20, at 5 µM
# [31] = measured here: combination with BGB at IC20, at 0.5 µM
# [32] = measured here: combination with cisplatin at IC20, at 0.5 µM
# [33] = measured here: combo with BGB at IC20, at 0.5 µM
# [34] = measured here: combo with cisplatin at IC20, at 0.5 µM
# [35] = measured here: inhibition with BGB combination, at 0.05 µM
# [36] = measured here: inhibition with cisplatin combination, at 0.05 µM
# [37] = measured here: BGB combination, at 0.5 µM
# [38] = measured here: BGB combination, at 5 µM
# [39] = measured here: cisplatin combination, at 0.5 µM
# [40] = measured here: cisplatin combination, at 5 µM
# [41] = BGB combination, concentration series, at 5 µM
# [42] = cisplatin combination, concentration series, at 5 µM
# [43] = measured here: combo with BGB IC20, at 0.5 µM
# [44] = measured here: combo with cisplatin IC20, at 0.5 µM
# [45] = cisplatin combination, at 0.5 µM
# [46] = measured here: BGB IC40 combination 0.05 uM, at 0.05 µM
# [47] = measured here: BGB IC40 combination, at 0.05 µM
structure (smiles),measurement,setting,value
NC(=O)c1cccc2[nH]c(-c3ccc(C4CCCN4)cc3F)nc12 (stereo unspecified),inhibition,[1]; [16],19.3% (inactive)
same,inhibition,[1]; [17],7.36%
same,inhibition,[1]; [18],-24.3%
same,inhibition,[1]; [19],1.68%
same,inhibition,[1]; [20],52.8%
same,inhibition,[1]; [21],58.1%
same,inhibition,"[2]; BGB combo, at 5 µM",54.3%
same,inhibition,[2]; at 0.5 µM,15.5% (inactive)
same,inhibition,"[2]; cisplatin combo, at 5 µM",60.1%
same,inhibition,[2]; [22],22.6%
same,inhibition,[2]; [23],10.8%
same,inhibition,"[2]; single agent, at 5 µM",54.9%
same,inhibition,"[3]; BGB IC20 combo, at 0.005 µM",3.69%
same,inhibition,"[3]; BGB IC40 combo, at 0.005 µM",-38.8%
same,inhibition,"[3]; BGB IC40 combo, at 0.05 µM",41.6%
same,inhibition,[3]; at 0.5 µM,-20.7% (inactive)
same,inhibition,"[3]; cisplatin combo, at 0.05 µM",39.3%
same,inhibition,"[3]; cisplatin combo, at 0.5 µM",-35.8%
same,inhibition,"[3]; cisplatin combo, at 5 µM",-28.7%
same,inhibition,[3]; [24],-6.58%
same,inhibition,[4]; at 0.5 µM,-15.8% (inactive)
same,inhibition,[4]; [19],-15.1%
same,inhibition,[4]; [25],-24.3%
same,inhibition,[4]; [26],48.8%
same,inhibition,[5]; at 0.5 µM,6.65% (inactive)
same,inhibition,[5]; [27],0.81%
same,inhibition,[5]; [28],37.8%
same,inhibition,[5]; [29],2.33%
same,inhibition,[5]; [30],51.1%
same,inhibition,"[5]; single agent, at 5 µM",52.6%
same,inhibition,[6]; at 0.5 µM,-18.9% (inactive)
same,inhibition,[6]; [31],-1.16%
same,inhibition,[6]; [32],-8.89%
same,inhibition,[7]; at 0.5 µM,7.06% (inactive)
same,inhibition,[7]; [33],1.45%
same,inhibition,[7]; [34],11.4%
same,inhibition,[8]; at 0.5 µM,9.31% (inactive)
same,inhibition,[8]; [35],-4.89%
same,inhibition,[8]; [36],-21.6%
same,inhibition,[9]; at 0.5 µM,-11.1% (inactive)
same,inhibition,[9]; [25],-12.4%
same,inhibition,[9]; [26],48.1%
same,inhibition,[10]; at 0.5 µM,12.2% (inactive)
same,inhibition,[10]; [37],-1.6%
same,inhibition,[10]; [38],34.2%
same,inhibition,[10]; [39],12.5%
same,inhibition,[10]; [40],56.6%
same,inhibition,[11]; [41],55.7%
same,inhibition,[11]; at 0.5 µM,12.5% (inactive)
same,inhibition,[11]; [42],69.9%
same,inhibition,[12]; at 0.5 µM,18.3% (inactive)
same,inhibition,[12]; [43],32.5%
same,inhibition,[12]; [44],12%
same,inhibition,[13]; at 0.5 µM,-17.4% (inactive)
same,inhibition,[13]; [45],-7.13%
same,inhibition,"[13]; cisplatin combination, at 5 µM",41.8%
same,inhibition,[13]; [46],14.7%
same,inhibition,"[13]; single agent, at 5 µM",45%
same,inhibition,[14]; at 0.5 µM,-17.5% (inactive)
same,inhibition,"[14]; cisplatin combo, at 5 µM",55.7%
same,inhibition,[14]; [47],-5.7%
same,inhibition,[14]; [25],-29.9%
same,inhibition,"[14]; single agent, at 5 µM",39.2%
same,inhibition,[15]; at 0.5 µM,-0.89% (inactive)
same,inhibition,[15]; [22],-14.3%
same,inhibition,[15]; [23],5.82%
same,inhibition,"[15]; single agent, at 0.05 µM",27.4%
same,inhibition,"[15]; single agent, at 5 µM",63.4%
O=C(CCCCCCC(=O)Nc1ccc(I)cc1)NO,inhibition,[1]; [16],14.6% (inactive)
same,inhibition,[1]; [17],-13.9%
same,inhibition,[1]; [18],-26.4%
same,inhibition,[1]; [19],-4.26%
same,inhibition,[1]; [20],55%
same,inhibition,[1]; [21],112%
same,inhibition,"[2]; BGB combo, at 5 µM",92.7%
same,inhibition,[2]; at 0.5 µM,2.25% (inactive)
same,inhibition,"[2]; cisplatin combo, at 5 µM",96.8%
same,inhibition,[2]; [22],2.67%
same,inhibition,[2]; [23],4.68%
same,inhibition,"[2]; single agent, at 5 µM",96.1%
same,inhibition,"[3]; BGB IC20 combo, at 0.005 µM",-14%
same,inhibition,"[3]; BGB IC40 combo, at 0.005 µM",-21.6%
same,inhibition,"[3]; BGB IC40 combo, at 0.05 µM",79.6%
same,inhibition,[3]; at 0.5 µM,-43% (inactive)
same,inhibition,"[3]; cisplatin combo, at 0.05 µM",78.8%
same,inhibition,"[3]; cisplatin combo, at 0.5 µM",-63.2%
same,inhibition,"[3]; cisplatin combo, at 5 µM",-38.3%
same,inhibition,[3]; [24],-6.51%
same,inhibition,[4]; at 0.5 µM,4.61% (inactive)
same,inhibition,[4]; [19],-30%
same,inhibition,[4]; [25],7%
same,inhibition,[4]; [26],97.8%
same,inhibition,[5]; at 0.5 µM,-14.1% (inactive)
same,inhibition,[5]; [27],-30.7%
same,inhibition,[5]; [28],58%
same,inhibition,[5]; [29],-7.38%
same,inhibition,[5]; [30],98.3%
same,inhibition,"[5]; single agent, at 5 µM",68.5%
same,inhibition,[6]; at 0.5 µM,-40.1% (inactive)
same,inhibition,[6]; [31],-46.1%
same,inhibition,[6]; [32],-23.5%
same,inhibition,[7]; at 0.5 µM,12.8% (inactive)
same,inhibition,[7]; [33],5.06%
same,inhibition,[7]; [34],20.3%
same,inhibition,[8]; at 0.5 µM,14.7% (inactive)
same,inhibition,[8]; [35],-32%
same,inhibition,[8]; [36],-13.2%
same,inhibition,[9]; at 0.5 µM,-12.8% (inactive)
same,inhibition,[9]; [25],3.62%
same,inhibition,[9]; [26],99%
same,inhibition,[10]; at 0.5 µM,-16.9% (inactive)
same,inhibition,[10]; [37],-27.7%
same,inhibition,[10]; [38],49.2%
same,inhibition,[10]; [39],-20.6%
same,inhibition,[10]; [40],53.6%
same,inhibition,[11]; [41],84.7%
same,inhibition,[11]; at 0.5 µM,7.03% (inactive)
same,inhibition,[11]; [42],105%
same,inhibition,[12]; at 0.5 µM,29.2% (inactive)
same,inhibition,[12]; [43],30.5%
same,inhibition,[12]; [44],21.3%
same,inhibition,[13]; at 0.5 µM,12.2% (inactive)
same,inhibition,[13]; [45],29.6%
same,inhibition,"[13]; cisplatin combination, at 5 µM",105%
same,inhibition,[13]; [46],-26.1%
same,inhibition,"[13]; single agent, at 5 µM",103%
same,inhibition,[14]; at 0.5 µM,20.3% (inactive)
same,inhibition,"[14]; cisplatin combo, at 5 µM",94.9%
same,inhibition,[14]; [47],-10.7%
same,inhibition,[14]; [25],54.3%
same,inhibition,"[14]; single agent, at 5 µM",85.9%
same,inhibition,[15]; at 0.5 µM,46.9% (inactive)
same,inhibition,[15]; [22],39.3%
same,inhibition,[15]; [23],50.7%
same,inhibition,"[15]; single agent, at 0.05 µM",-7.66%
same,inhibition,"[15]; single agent, at 5 µM",95.3%
